Holding throughout (test): PBM; 200 nM protein, PBS
Holding throughout (details): dsDNA, one strand shown

The target in experiment [1] is PROP1 (Homo sapiens, UniProt O75360 56-141).
Experiment [2] addresses PROP1 (Homo sapiens, UniProt O75360 56-141, R99H).
For experiment [3], the target named is PROP1 (Homo sapiens, UniProt O75360 56-141, F88S).
For experiment [4], the target named is MSX2 (Homo sapiens, UniProt P35548 130-214, R199I).
Experiment [5] has as its target MSX2 (Homo sapiens, UniProt P35548 130-214).
Experiment [6] addresses MSX2 (Homo sapiens, UniProt P35548 130-214, F161Y).
In experiment [7] the target is T1, PAX4 (Homo sapiens, UniProt O43316 9-242).
T1 sequence: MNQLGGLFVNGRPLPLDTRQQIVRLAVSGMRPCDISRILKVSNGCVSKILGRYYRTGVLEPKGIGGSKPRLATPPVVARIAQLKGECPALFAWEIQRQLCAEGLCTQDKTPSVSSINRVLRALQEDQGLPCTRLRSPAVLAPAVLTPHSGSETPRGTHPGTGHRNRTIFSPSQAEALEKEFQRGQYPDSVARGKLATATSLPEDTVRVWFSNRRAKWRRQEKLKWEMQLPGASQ

Experiment [8] addresses T2, PAX4 (Homo sapiens, UniProt O43316 9-242, R200Q).
T2 sequence: T1 sequence with R192Q

In experiment [9] the target is T3, PAX4 (Homo sapiens, UniProt O43316 9-242, R227W).
T3 sequence: T1 sequence with R219W

In experiment [10] the target is T4, SIX6 (Homo sapiens, UniProt O95475 114-200, H141N).
T4 sequence: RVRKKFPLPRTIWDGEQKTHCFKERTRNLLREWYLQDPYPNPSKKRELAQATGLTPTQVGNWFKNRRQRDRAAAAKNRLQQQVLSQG

Experiment [11] concerns the target ALX1 (Homo sapiens, UniProt Q15699 118-204, L144V).
Experiment [12] deals with T5, SIX6 (Homo sapiens, UniProt O95475 114-200, T165A).
T5 sequence: T4 sequence with N28H, T52A

The target of experiment [13] is ALX1 (Homo sapiens, UniProt Q15699 118-204, L144R).
Chain of ALX1 (Homo sapiens, UniProt Q15699 118-204, L144R) (Q15699 118-204 L144R): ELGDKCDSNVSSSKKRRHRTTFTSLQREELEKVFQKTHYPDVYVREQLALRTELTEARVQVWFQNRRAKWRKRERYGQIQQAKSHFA
Experiment [14] deals with T6, SIX6 (Homo sapiens, UniProt O95475 114-200).
T6 sequence: T4 sequence with N28H

For experiment [15], the target named is ALX1 (Homo sapiens, UniProt Q15699 118-204).
Chain of ALX1 (Homo sapiens, UniProt Q15699 118-204) (Q15699 118-204): as the sequence (Q15699 118-204 L144R) above, with R27L counted along it
The target in experiment [16] is ALX4 (Homo sapiens, UniProt Q9H161 200-286).
Chain of ALX4 (Homo sapiens, UniProt Q9H161 200-286) (Q9H161 200-286): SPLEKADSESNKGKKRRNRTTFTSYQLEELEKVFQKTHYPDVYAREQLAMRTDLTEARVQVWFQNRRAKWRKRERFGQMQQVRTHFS
Experiment [17] concerns the target ALX4 (Homo sapiens, UniProt Q9H161 200-286, Q225E).
Experiment [18] has as its target T7, NKX2-6 (Homo sapiens, UniProt A6NCS4 118-204, R150C).
T7 sequence: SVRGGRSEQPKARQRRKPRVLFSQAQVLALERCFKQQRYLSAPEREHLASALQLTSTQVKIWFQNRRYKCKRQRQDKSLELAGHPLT

Experiment [19] addresses PRRX1 (Homo sapiens, UniProt P54821 80-166, F113S).
The target of experiment [20] is PRRX1 (Homo sapiens, UniProt P54821 80-166).
Chain of PRRX1 (Homo sapiens, UniProt P54821 80-166) (P54821 80-166): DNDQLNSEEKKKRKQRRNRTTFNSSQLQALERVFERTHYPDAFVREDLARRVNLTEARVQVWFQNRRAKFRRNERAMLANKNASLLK

Where a chain is given by its changes, count along the chain named.

Chain of ALX1 (Homo sapiens, UniProt Q15699 118-204, L144V) (Q15699 118-204 L144V): as the sequence (Q15699 118-204 L144R) above, with R27V counted along it
Chain of MSX2 (Homo sapiens, UniProt P35548 130-214, R199I) (P35548 130-214 R199I): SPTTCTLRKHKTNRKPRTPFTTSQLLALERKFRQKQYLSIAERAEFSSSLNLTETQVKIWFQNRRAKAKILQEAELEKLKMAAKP
Chain of MSX2 (Homo sapiens, UniProt P35548 130-214, F161Y) (P35548 130-214 F161Y): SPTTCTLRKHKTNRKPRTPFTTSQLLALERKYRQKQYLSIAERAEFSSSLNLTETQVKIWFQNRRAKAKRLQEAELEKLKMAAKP
Chain of MSX2 (Homo sapiens, UniProt P35548 130-214) (P35548 130-214): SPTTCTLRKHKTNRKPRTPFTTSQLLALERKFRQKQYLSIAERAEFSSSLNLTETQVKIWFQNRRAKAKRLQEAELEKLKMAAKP
Chain of PROP1 (Homo sapiens, UniProt O75360 56-141, F88S) (O75360 56-141 F88S): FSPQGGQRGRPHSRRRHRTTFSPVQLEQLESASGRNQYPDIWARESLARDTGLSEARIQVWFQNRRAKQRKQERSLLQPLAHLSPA
Chain of PROP1 (Homo sapiens, UniProt O75360 56-141, R99H) (O75360 56-141 R99H): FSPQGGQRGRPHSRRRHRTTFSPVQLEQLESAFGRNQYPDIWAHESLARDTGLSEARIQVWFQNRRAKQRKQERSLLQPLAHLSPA
Chain of PROP1 (Homo sapiens, UniProt O75360 56-141) (O75360 56-141): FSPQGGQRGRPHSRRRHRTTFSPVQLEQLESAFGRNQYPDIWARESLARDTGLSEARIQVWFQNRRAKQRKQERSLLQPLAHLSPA
Chain of ALX4 (Homo sapiens, UniProt Q9H161 200-286, Q225E) (Q9H161 200-286 Q225E): as the sequence (Q9H161 200-286) above, with Q26E counted along it
Chain of PRRX1 (Homo sapiens, UniProt P54821 80-166, F113S) (P54821 80-166 F113S): as the sequence (P54821 80-166) above, with F34S counted along it

As to ACTAATGG, the binding signal was 9.71 upbm affinity estimate (log intensity, higher = more binding, comparable within an allelic series) in experiment [1]; 9.39 upbm affinity estimate (log intensity, higher = more binding, comparable within an allelic series) in [2]; 7.3 upbm affinity estimate (log intensity, higher = more binding, comparable within an allelic series) in experiment [3].

As to GCCGCCGC, the binding signal was 9.4 upbm affinity estimate (log intensity, higher = more binding, comparable within an allelic series) in [4]; 9.37 upbm affinity estimate (log intensity, higher = more binding, comparable within an allelic series) in experiment [5]; 9.42 upbm affinity estimate (log intensity, higher = more binding, comparable within an allelic series) in experiment [6].

GGTCATTA: the binding signal in [4] is 11.6 upbm affinity estimate (log intensity, higher = more binding, comparable within an allelic series); in [5], 12.7 upbm affinity estimate (log intensity, higher = more binding, comparable within an allelic series); in experiment [6] it was 12.5 upbm affinity estimate (log intensity, higher = more binding, comparable within an allelic series).

Consider GACCAGGC, for which the binding signal is 9.45 upbm affinity estimate (log intensity, higher = more binding, comparable within an allelic series) in [7]; 9.45 upbm affinity estimate (log intensity, higher = more binding, comparable within an allelic series) in experiment [8]; 9.37 upbm affinity estimate (log intensity, higher = more binding, comparable within an allelic series) in experiment [9].

Take GCGCAGCC: the binding signal in experiment [10] is 8.75 upbm affinity estimate (log intensity, higher = more binding, comparable within an allelic series); in [11], 6.42 upbm affinity estimate (log intensity, higher = more binding, comparable within an allelic series); in experiment [12], 8.78 upbm affinity estimate (log intensity, higher = more binding, comparable within an allelic series); in experiment [13] it was 6.45 upbm affinity estimate (log intensity, higher = more binding, comparable within an allelic series); in experiment [14], 8.73 upbm affinity estimate (log intensity, higher = more binding, comparable within an allelic series); in experiment [15], 6.41 upbm affinity estimate (log intensity, higher = more binding, comparable within an allelic series).

ATTAATCG: the binding signal in experiment [7] is 12.2 upbm affinity estimate (log intensity, higher = more binding, comparable within an allelic series); in [8] it was 12 upbm affinity estimate (log intensity, higher = more binding, comparable within an allelic series); in [9], 10.7 upbm affinity estimate (log intensity, higher = more binding, comparable within an allelic series).

In the case of GGAGCTCC, the binding signal in experiment [16] was 7.72 upbm affinity estimate (log intensity, higher = more binding, comparable within an allelic series); in experiment [17], 7.79 upbm affinity estimate (log intensity, higher = more binding, comparable within an allelic series); in experiment [4] it was 9.52 upbm affinity estimate (log intensity, higher = more binding, comparable within an allelic series); in [5] it was 9.28 upbm affinity estimate (log intensity, higher = more binding, comparable within an allelic series); in experiment [6] it was 9.3 upbm affinity estimate (log intensity, higher = more binding, comparable within an allelic series).

As for GGCCCCCC, the binding signal in [10] is 8.65 upbm affinity estimate (log intensity, higher = more binding, comparable within an allelic series); in [12] it was 8.73 upbm affinity estimate (log intensity, higher = more binding, comparable within an allelic series); in experiment [14], 8.69 upbm affinity estimate (log intensity, higher = more binding, comparable within an allelic series).

As to CGGGCTAG, the binding signal in experiment [18] is 9.48 upbm affinity estimate (log intensity, higher = more binding, comparable within an allelic series).

Regarding GCCGCTCC, the binding signal was 9.15 upbm affinity estimate (log intensity, higher = more binding, comparable within an allelic series) in experiment [10]; 9.12 upbm affinity estimate (log intensity, higher = more binding, comparable within an allelic series) in experiment [12]; 9.12 upbm affinity estimate (log intensity, higher = more binding, comparable within an allelic series) in experiment [14].

ATTATTAA: the binding signal in experiment [19] was 11 upbm affinity estimate (log intensity, higher = more binding, comparable within an allelic series); in [20] it was 13.2 upbm affinity estimate (log intensity, higher = more binding, comparable within an allelic series).

On to TATTAATA, for which the binding signal was 11.9 upbm affinity estimate (log intensity, higher = more binding, comparable within an allelic series) in [8] and 11.2 upbm affinity estimate (log intensity, higher = more binding, comparable within an allelic series) in [9].

For the sequence GATAATGA, the binding signal was 12.7 upbm affinity estimate (log intensity, higher = more binding, comparable within an allelic series) in experiment [16]; 11.4 upbm affinity estimate (log intensity, higher = more binding, comparable within an allelic series) in experiment [7]; 11.2 upbm affinity estimate (log intensity, higher = more binding, comparable within an allelic series) in [17]; 11.2 upbm affinity estimate (log intensity, higher = more binding, comparable within an allelic series) in [8]; 10.6 upbm affinity estimate (log intensity, higher = more binding, comparable within an allelic series) in experiment [9].

In the case of ACCGCCGG, in experiment [18], the binding signal was 9.49 upbm affinity estimate (log intensity, higher = more binding, comparable within an allelic series).

Regarding TTAATGAA, the binding signal in experiment [11] was 11 upbm affinity estimate (log intensity, higher = more binding, comparable within an allelic series); in [13], 10.7 upbm affinity estimate (log intensity, higher = more binding, comparable within an allelic series); in experiment [15] it was 11.5 upbm affinity estimate (log intensity, higher = more binding, comparable within an allelic series).

Regarding AGGGGGGG, the binding signal in experiment [7] is 9.16 upbm affinity estimate (log intensity, higher = more binding, comparable within an allelic series); in experiment [8] it was 9.15 upbm affinity estimate (log intensity, higher = more binding, comparable within an allelic series); in experiment [9] it was 9.07 upbm affinity estimate (log intensity, higher = more binding, comparable within an allelic series).

For the sequence CGGGCTTC, the binding signal was 8.97 upbm affinity estimate (log intensity, higher = more binding, comparable within an allelic series) in experiment [7]; 9.39 upbm affinity estimate (log intensity, higher = more binding, comparable within an allelic series) in experiment [4]; 9.21 upbm affinity estimate (log intensity, higher = more binding, comparable within an allelic series) in experiment [8]; 9.32 upbm affinity estimate (log intensity, higher = more binding, comparable within an allelic series) in [5]; 9.35 upbm affinity estimate (log intensity, higher = more binding, comparable within an allelic series) in [6]; 9.24 upbm affinity estimate (log intensity, higher = more binding, comparable within an allelic series) in experiment [9].

On to GGCCCCCA, for which the binding signal in experiment [11] is 6.64 upbm affinity estimate (log intensity, higher = more binding, comparable within an allelic series); in experiment [13], 6.56 upbm affinity estimate (log intensity, higher = more binding, comparable within an allelic series); in [15] it was 6.65 upbm affinity estimate (log intensity, higher = more binding, comparable within an allelic series).

With TAATGATA, the binding signal in experiment [1] was 9.99 upbm affinity estimate (log intensity, higher = more binding, comparable within an allelic series); in [2] it was 9.25 upbm affinity estimate (log intensity, higher = more binding, comparable within an allelic series); in [3], 7.61 upbm affinity estimate (log intensity, higher = more binding, comparable within an allelic series).

With CCGGACCA, the binding signal in experiment [4] was 9.46 upbm affinity estimate (log intensity, higher = more binding, comparable within an allelic series); in experiment [5], 9.39 upbm affinity estimate (log intensity, higher = more binding, comparable within an allelic series); in [6] it was 9.4 upbm affinity estimate (log intensity, higher = more binding, comparable within an allelic series).

CGAGGCAC: the binding signal in experiment [4] is 9.52 upbm affinity estimate (log intensity, higher = more binding, comparable within an allelic series); in [5] it was 9.5 upbm affinity estimate (log intensity, higher = more binding, comparable within an allelic series); in experiment [6], 9.56 upbm affinity estimate (log intensity, higher = more binding, comparable within an allelic series).

Values taken from PMC11006913.
